Source: publication PMC5540273 (PLoS ONE, 2017)

What was measured:
Conditions in all cases: concentration: 1 μM, replicates: in singlicate; n = 1
EPHB2 = system: EPHB2
EPHB3 = system: EPHB3
EPHB4 = system: EPHB4
EPHB6 = system: EPHB6
ERBB2 = system: ERBB2
ERBB3 = system: ERBB3
ERBB4 = system: ERBB4
ERK1 = system: T1, ERK1
T1 construct: gene MAPK3

ERK2 = system: T2, ERK2
T2 construct: gene MAPK1

ERK3 = system: T3, ERK3
T3 construct: gene MAPK6

ERK4 = system: T4, ERK4
T4 construct: gene MAPK4

ERK5 = system: T5, ERK5
T5 construct: gene MAPK7

ERK8 = system: T6, ERK8
T6 construct: gene MAPK15

ERN1 = system: ERN1
FAK = system: T7, FAK
T7 construct: gene PTK2

FER = system: FER
FES = system: FES
FGFR1 = system: FGFR1
FGFR2 = system: FGFR2
FGFR3 = system: FGFR3
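Note: KINOMEscan kinase panel screen.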

SMILES	%Inh (EPHB2)	%Inh (EPHB3)	%Inh (EPHB4)	%Inh (EPHB6)	%Inh (ERBB2)	%Inh (ERBB3)	%Inh (ERBB4)	%Inh (ERK1)	%Inh (ERK2)	%Inh (ERK3)	%Inh (ERK4)	%Inh (ERK5)	%Inh (ERK8)	%Inh (ERN1)	%Inh (FAK)	%Inh (FER)	%Inh (FES)	%Inh (FGFR1)	%Inh (FGFR2)	%Inh (FGFR3)
CCc1nc(-c2cccc(C)c2)c(-c2ccnc(NC(=O)c3ccccc3)c2)s1	4%	36%	37%	100%	46%	2%	34%	0%	40%	4%	2%	9%	0%	23%	0%	0%	32%	11%	0%	0%
CC(C)N1CCC(n2cnc(-c3ccc(F)cc3)c2-c2ccnc(N)n2)CC1 [SB-223132]	32%	0%	22%	0%	16%	44%	0%	0%	11%	0%	0%	0%	4%	0%	16%	8%	0%	22%	10%	21%
Cl.Cl.c1ccc(-c2cc3ccncc3cc2OC2CCNCC2)cc1 [GSK1122999]	47%	17%	5%	11%	10%	0%	0%	0%	4%	24%	8%	0%	0%	0%	0%	36%	0%	0%	0%	11%
Cl.O=S(=O)(c1cccc(F)c1)c1ccc(Nc2ncnc3cc(Br)sc23)cc1Cl [GSK306886]	42%	19%	17%	0%	98.7%	0%	43%	0%	0%	10%	44%	4%	0%	11%	0%	14%	13%	0%	0%	16%
Cc1ccc(O)cc1Nc1cc(C(F)(F)F)nc2ccc(-c3ccncc3)cc12 [GW630823]	3%	0%	18%	9%	0%	0%	0%	2%	5%	9%	5%	9%	7%	0%	3%	1%	6%	0%	4%	0%
FC(F)(F)c1ccc(-c2nn3ncccc3c2-c2ccnc(Nc3cccc(C(F)(F)F)c3)n2)cc1 [GW828205]	1%	68%	55%	0%	13%	27%	35%	0%	3%	0%	0%	0%	0%	0%	9%	2%	7%	33%	100%	8%
O=C(NCCCN1CCCC1=O)c1cnc(NCc2cc(Cl)ccc2Cl)nc1NC1CCNCC1	0%	0%	0%	19%	9%	3%	0%	0%	11%	0%	0%	0%	17%	0%	0%	0%	0%	11%	14%	0%
CSc1ccc(NC2=C(c3ccccc3Cl)C(=O)NC2=O)cc1 [SB-342411]	15%	0%	3%	18%	0%	0%	0%	5%	0%	0%	9%	0%	0%	9%	0%	5%	0%	11%	4%	26%
CSc1nn2c(=O)cc(N3CCOCC3)nc2n1Cc1cccc(Cl)c1Cl [GSK2347225]	0%	6%	11%	52%	0%	0%	0%	0%	17%	15%	21%	0%	0%	9%	0%	44%	13%	6%	17%	17%
FC(F)(F)c1ccc(-c2cc(-c3c[nH]nc3-c3ccccn3)ccn2)cc1 [GW599550]	0%	0%	8%	37%	38%	16%	0%	15%	0%	0%	0%	0%	0%	0%	0%	32%	0%	5%	0%	4%
Nc1nc(-c2cccnc2)c(-c2ccnc3ccccc23)s1 [GW684083]	0%	17%	11%	28%	51%	20%	8%	11%	4%	0%	12%	0%	0%	0%	0%	24%	0%	4%	20%	21%
O=C(Nc1n[nH]c2nc(-c3ccco3)c(Br)cc12)c1ccc(CN2CCCC2)cc1.O=C(O)[C@H](O)[C@@H](O)C(=O)O [SB-742352]	47%	0%	0%	95.7%	0%	0%	27%	0%	0%	0%	0%	0%	0%	0%	0%	4%	0%	0%	0%	1%
Nc1nc(-c2ccc3c(N)n[nH]c3c2)cc(N2CCCCC2)n1 [GSK2228768]	0%	0%	8%	0%	2%	0%	0%	0%	0%	6%	2%	0%	0%	7%	0%	10%	0%	0%	0%	0%
Clc1cccc(-c2nc(Nc3ccncc3)c3ccccc3n2)c1 [GW873004]	2%	0%	45%	0%	38%	46%	0%	1%	12%	0%	0%	0%	23%	0%	11%	16%	16%	37%	11%	0%
CNc1nccc(-c2c(-c3ccc(F)cc3)ncn2CCCN2CCOCC2)n1 [SB-222516]	0%	0%	8%	0%	0%	30%	8%	7%	1%	0%	2%	0%	14%	0%	6%	12%	7%	26%	0%	0%
Fc1ccc(-c2ncn(CCCNCc3ccccc3)c2-c2ccncc2)cc1	14%	19%	17%	36%	10%	23%	0%	5%	14%	0%	14%	0%	13%	14%	0%	13%	23%	0%	0%	0%
Cc1cc(N2CCC(NS(=O)(=O)c3ccc(F)cc3)CC2)nc(Nc2cccc(C#N)c2)n1.O=C(O)C(F)(F)F [GSK1653537]	0%	1%	13%	8%	13%	0%	0%	0%	0%	7%	0%	0%	31%	0%	0%	18%	26%	6%	0%	16%
COc1ccc(NC(=O)Nc2ccc(C)c(-c3ccc(C(=O)Nc4ccncc4)cc3)c2)cc1 [GSK1398475]	12%	13%	13%	20%	0%	0%	19%	2%	0%	9%	0%	0%	0%	0%	0%	5%	2%	0%	0%	11%
COc1ccc(-c2oc3ncnc(N)c3c2-c2ccc(OC)cc2)cc1 [SB-589132]	0%	24%	5%	36%	41%	46%	33%	0%	0%	6%	27%	0%	0%	18%	0%	5%	0%	0%	3%	0%
Nc1n[nH]c2nnc(-c3ccccc3)cc12 [SB-517389]	80%	10%	22%	0%	7%	0%	0%	0%	0%	16%	30%	0%	18%	3%	0%	0%	0%	0%	5%	11%
Fc1cccc(COc2ccc(Nc3ncnc4sc(-c5ccc[nH]5)cc34)cc2Cl)c1 [GW707818]	15%	0%	0%	16%	100%	0%	88%	0%	0%	3%	51%	6%	0%	10%	0%	12%	0%	0%	0%	6%
